Data taken from the supplement of paper PMC12494721.
Structures can show the parent of a compound that is named as a salt. Values without a mark were called inactive.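 How the source made its calls: for the amine columns active = adjusted P below 0.05 in both replicates with a change the same way and a mean fold change under 0.8 or over 1.25; inactive = the rest.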

The compounds below were run on Ruminococcus gnavus DSM 108212 (assay: fold change of 2-Phenylethylamine concentration vs plate DMSO controls (fold change (ratio)); higher = more amine produced, active = hit call of the paper (significant change in both replicates, either direction)). Conditions: incubation time: 27 h, anaerobic, 37 °C.
Procedure, shortened: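 Each value is the fold change relative to DMSO-only wells on the same plate. Four gut bacterial strains were grown anaerobically in mGAM at 37 °C for 27 h in 80 µL wells, starting at OD 0.1 before a 1:1 dilution, with compounds at 20 µM final (sweeteners 50 µM). Whole cultures were extracted with cold acetonitrile/methanol containing 0.1% formic acid, centrifuged, and amines were quantified by LC–triple-quadrupole MS (dynamic MRM) against external calibration curves with within-batch drift correction. Values are means of 2 biological replicates.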

Row | SMILES | fold change of 2-Phenylethylamine concentration
1 | Nc1nc(CC(=O)Nc2ccc(CCNC[C@H](O)c3ccccc3)cc2)cs1 [Mirabegron] (20 µM) | 1.05
2 | CS(=O)(=O)OCCCCOS(C)(=O)=O [Busulfan] (20 µM) | 1.09
3 | CCN(CC)CCOC(=O)C(Cc1cccc2ccccc12)CC1CCCO1 (centres undefined) [Nafronyl oxalate] (20 µM) | 1.01
4 | C[C@H]1O[C@@H](O[C@H]2[C@@H](O)C[C@H](O[C@H]3[C@@H](O)C[C@H](O[C@H]4CC[C@@]5(C)[C@H](CC[C@@H]6[C@@H]5C[C@@H](O)[C@]5(C)[C@@H](C7=CC(=O)OC7)CC[C@]65O)C4)O[C@@H]3C)O[C@@H]2C)C[C@H](O)[C@@H]1O [Digoxin] (20 µM) | 1.03
5 | COc1cc(N)c(Cl)cc1C(=O)NC1CCN(CCCOc2ccc(F)cc2)CC1OC (centres undefined) [Cisapride] (20 µM) | 0.929
6 | O=C(O[C@@H]1C[C@@H]2C[C@H]3C[C@H](C1)N2CC3=O)c1c[nH]c2ccccc12 [Dolasetron mesilate] (20 µM) | 1.04
7 | Cc1oncc1C(=O)Nc1ccc(C(F)(F)F)cc1 [Leflunomide] (20 µM) | 1.01
8 | CC(C)Cn1cnc2c(N)nc3ccccc3c21 [Imiquimod] (20 µM) | 0.162 (active)
9 | Clc1ccc2c(c1)C(N1CCNCC1)=Nc1ccccc1O2 [Amoxapine] (20 µM) | 0.952
10 | CCCCCN(C)CCC(O)(P(=O)(O)O)P(=O)(O)O [Ibandronate sodium] (20 µM) | 0.958
11 | CN1CCc2c(c3ccccc3n2Cc2ccccc2)C1 [Mebhydroline 1,5-naphtalenedisulfonate] (20 µM) | 0.898
12 | C=C1/C(=C\C=C2/CCC[C@]3(C)[C@@H]([C@H](C)/C=C/[C@@H](O)C4CC4)CC[C@@H]23)C[C@@H](O)C[C@@H]1O [Calcipotriene] (20 µM) | 0.981
13 | Cc1nc(=O)c2cc(CN(C)c3ccc(C(=O)N[C@@H](CCC(=O)O)C(=O)O)s3)ccc2[nH]1 [Raltitrexed] (20 µM) | 1.06
14 | Cc1cn[nH]c1 [Fomepizole] (20 µM) | 0.988
15 | CC[C@@H]1C(=O)OC[C@@H]1Cc1cncn1C [Pilocarpine nitrate] (20 µM) | 0.965
16 | C=C(CC)C(=O)c1ccc(OCC(=O)O)c(Cl)c1Cl [Ethacrynic acid] (20 µM) | 0.917
17 | Cc1cccc(C)c1OCC(=O)N[C@@H](Cc1ccccc1)[C@@H](O)C[C@H](Cc1ccccc1)NC(=O)[C@H](C(C)C)N1CCCNC1=O [Lopinavir] (20 µM) | 0.997
18 | OCCN1C[C@H](O)[C@@H](O)[C@H](O)[C@H]1CO [Miglitol] (20 µM) | 1.03
19 | CCOc1ccccc1OCC1CNCCO1 (centres undefined) [Viloxazine hydrochloride] (20 µM) | 0.696 (active)
20 | CC[C@@]1(O)C(=O)OCc2c1cc1n(c2=O)Cc2cc3c(CN(C)C)c(O)ccc3nc2-1 [Topotecan] (20 µM) | 1.01

Row | SMILES | fold change of 2-Phenylethylamine concentration
21 | CC(C)N1CCN(c2ccc(OCC3COC(Cn4cncn4)(c4ccc(Cl)cc4Cl)O3)cc2)CC1 (centres undefined) [Terconazole] (20 µM) | 0.977
22 | CN1CCN(c2c(F)cc3c(=O)c(C(=O)O)cn4c3c2OCN4C)CC1 [Marbofloxacin] (20 µM) | 1.04
23 | O=C(O)c1cc(=O)[nH]c(=O)[nH]1 [Orotic acid] (20 µM) | 0.948
24 | c1ccc2c(c1)Cc1ccccc1-2 [Fluorene] (20 µM) | 0.967
25 | Oc1c(Br)cc(Br)c2cccnc12 [Broxyquinoline] (20 µM) | 0.6
26 | CCC[C@@H]1C[C@@H](C(=O)N[C@@H]([C@H]2O[C@H](SC)[C@H](O)[C@@H](O)[C@H]2O)[C@H](C)Cl)N(C)C1 [Clindamycin hydrochloride] (20 µM) | 0.125 (active)
27 | COC(=O)Nc1nc2cc(Sc3ccccc3)ccc2[nH]1 [Fenbendazole] (20 µM) | 1.02
28 | CN(c1nccc(=O)[nH]1)C1CCN(c2nc3ccccc3n2Cc2ccc(F)cc2)CC1 [Mizolastine] (20 µM) | 0.967
29 | CC[N+](C)(C)c1cccc(O)c1 [Edrophonium chloride] (20 µM) | 1.11
30 | CC[C@@H]([C@H](C)O)n1ncn(-c2ccc(N3CCN(c4ccc(OC[C@@H]5CO[C@@](Cn6cncn6)(c6ccc(F)cc6F)C5)cc4)CC3)cc2)c1=O [Posaconazole hydrate] (20 µM) | 1.02
31 | COCC1=C(C(=O)OC(C)OC(=O)OC(C)C)N2C(=O)[C@@H](NC(=O)/C(=N\OC)c3csc(N)n3)[C@H]2SC1 (some centres undefined) [Cefpodoxime proxetil] (20 µM) | 0.605
32 | O=c1n(CCCN2CCN(c3cccc(Cl)c3)CC2)nc2ccccn12 [Trazodone hydrochloride] (20 µM) | 0.799
33 | CC1=C(C(=O)O)N2C(=O)[C@@H](NC(=O)[C@H](N)c3ccccc3)[C@H]2SC1 [Cephalexin monohydrate] (20 µM) | 1.15
34 | CCCSc1nc(N[C@@H]2C[C@H]2c2ccc(F)c(F)c2)c2nnn([C@@H]3C[C@H](OCCO)[C@@H](O)[C@H]3O)c2n1 [Ticagrelor] (20 µM) | 0.802
35 | Cc1cc(NS(=O)(=O)c2ccc(N)cc2)nc(C)n1 [Sulfisomidine] (20 µM) | 1.08
36 | CN1CCN(C(c2ccccc2)c2ccc(Cl)cc2)CC1 (centres undefined) [Chlorcyclizine hydrochloride] (20 µM) | 0.919
37 | OC[C@H](O)C(O)[C@@H](O)CO [L-Arabinitol] (50 µM) | 0.908
38 | CC(C)COC(=O)OCN1C(=O)CN(CCN2CC(=O)N(COC(=O)OCC(C)C)C(=O)C2)CC1=O [Sobuzoxane] (20 µM) | 1.05
39 | CCCNC(=O)NS(=O)(=O)c1ccc(Cl)cc1 [Chlorpropamide] (20 µM) | 1.31 (active)
